Data from the supplement of paper PMC6555819.

Tested on: VDR:RXRa (NR concentration 270 nM, RXRa partner concentration 90 nM)
Assay: PBM binding z-score (relative to random genomic background probes); higher = stronger binding; sequences stand for … in GC…GCGATTGACAGCGTAGAATGAAGG
Procedure: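 Protein-binding microarray (Agilent 4x180K custom design, double-stranded 60-nt probes: 5' GC cap, 34-nt variable region, 24-nt constant primer region; full probe sequence given). Purified or IVT nuclear receptor:RXRα heterodimers (3:1 NR:RXRα, mostly 270:90 nM) or homodimers were incubated for 1 h in PBS with 2% milk and no ligand, then detected with Alexa488 antibodies. Fluorescence from o1-orientation probes (~5 replicates averaged) was converted to z-scores against 500 random hg19 background probes. Variable regions are seed direct-repeat (DR0–DR5) sites, all their single-nucleotide variants and half-site ablations.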

Sequence | PBM binding z-score
CAAACTAGGACAAGGTCAAAGTCGGTTTGTGCCA | 4.36
TCTATTAGTTGCAGGGCAACCGACGAGTCCGTTT | 0.743
CATAGCAGGCCAATCTGGGTCACTCAAGGCTTGA | 0.95
AGAATGAGGTTATACGAAGATCAGGGAAGAAAGT | 1.13
ATCTCTAGGTAAAAGTTCAGTAAATCCCGAGGAT | 1.19
CCGACTGGGTCAGAAAGGTTACCATACCATCCGG | 4.2
ATCGAAAGGTCGACGAGGTGAGTCTACACCGTTT | 5.5
TCTAGTAGATCAAGCAGGTTAAGAAAGCCTGAGT | 0.576
TCTAGCAGGCCAGAGGATCACTCAAGAGGTACGG | -0.662
CCGAGTAGGTTGTGGGGCATTCAGGCAACGGTGA | -0.367
GCTAGTTGGTCAGTAAAAGGTCTCACACCGGTCG | -0.141
ATATGTAGGTTAGCTGGGGTCATCCAGACTAGGC | 6.18
TCTTGTAGATCCAGCAGGTTAAGAAAGCCTGAGT | 0.306
CGTCCAAGGTCAAGGTTAGTGAAAGAGACTCGAA | 3.93
ATCTCTAGGGAACCAAGTTCAGTGAATGCCGAAC | 2.1
TAGCCTAGGTCATTCAGGGGCCAGTATCGAAAGC | 2.97
TCAGACAGGTGAAGGTAACTAAGGTACGCAGTCG | 1.01
GATACACGGTCAGCTAGAGGCCAGAGTATGGAAA | -0.349
TAGACTAGGTCAGATCGGGCCAGTATACGCTATA | 0.598
GCTTACGGGTCAAAGGTTATAGGATGAATAGAAT | 5.56

Sequence | PBM binding z-score
ATCTATAGGTAAAGATAGTTCAGTGAATGCAAAT | 1
CCTGACAGGTGAGAAGGTAACTCAGCCTCGATTA | -0.0801
CGAACGAGGGCATGAGTTGATAGCCAATGCCGAT | 1.09
CCGACTGGGGCAAAGGTAACCATACTCAGTACGA | 0.122
AGTCAAAGTTCATCTAGGTAACGTACGATATGCT | 5.15
AGAAAGAGGTTAAGATCAGGGAAACAGAATACAT | 1.25
TCATATAGGTAAGCAGGTGAAAGTCCGTAAGTTA | 0.388
GCTGCTAGGTCAGGTTTGTCAGCTAACGGGTACG | 0.236
GCTCCTAGGTCAGGTTGGTCAGCTAACGGGTACG | 0.913
TCTCGGAGGACACGAAGGTCTGAGCTTTCCAGAG | -0.323
CCTTACGGGTCACTTCAGGTTATAGCATCGGAGT | 4.22
TCATATAGTTAAACAGGTGAAAGTCCGTAAGTTA | 1.21
CCAGACAGGTTAAAGGTAACTCAGTCTGGTACGC | 1.62
CCTTACGGGTCACGAGGTTATAGCACGACGAGCG | 5.23
TCAGACAGGTGAAGGTAACCCAGGTACGCAGTCG | 0.641
GCGACTGGTGCAAAGCAGGTTACCATAAGGTTGG | -0.134
TCGAGTAGGTTTGGGGCATTCAGAATGGCGTCGA | -0.0942
ACTATTAGTTGACACGAGGGCAACCGATAGGTTG | 1.4
ATCGAAAGGTCGAGGTGGGTATAGAGAAAGGGAA | 3.34
CCGACTGGGGCATAAGGTTACCATTAGCCAGCCC | -0.0219
